Results: PubChem BioAssay AID540317 (National Center for Advancing Translational Sciences (NCATS), 2011)
About 2,200 (0.56%) of roughly 390,000 compounds were called active. Where a call stands in place of a potency, no number is given. Roughly 3% stayed inconclusive and do not appear here. Calls follow the shape of the dose curve; as a rule, active = well fitted inhibition curve with a large enough effect; inconclusive = small, poorly fitted or top-dose-only effect; inactive = no such curve, though single readings can be large or run the other way. The full list was thinned out, with actives kept by preference.
Also: nearly all actives have a fitted effect of over 70% in size.
Potency is read from the fitted curve at half-maximal effect.

What follows are molecules tested against Chromobox protein homolog 1 (Homo sapiens) (UniProt P83916) (assay: HTS for Inhibitors of HP1-beta Chromodomain Interactions with Methylated Histone Tails). Settings: AlphaScreen HP1-beta / biotin-H3K9me3 peptide binding; series mostly up to 114 µM.
Sequence of Chromobox protein homolog 1 (Homo sapiens) (P83916 whole entry, looked up): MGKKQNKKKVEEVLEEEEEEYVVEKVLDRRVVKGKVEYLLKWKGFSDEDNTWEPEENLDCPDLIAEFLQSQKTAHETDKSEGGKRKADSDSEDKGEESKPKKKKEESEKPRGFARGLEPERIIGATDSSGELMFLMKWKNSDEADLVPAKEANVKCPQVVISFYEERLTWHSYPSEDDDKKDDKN
Source text: As our understanding of epigenetics expands, it is becoming clear that players in this field are potential targets for drug development. This area of epigenetic therapy has established applications for the treatment of cancer and neurological diseases. We have been involved in this field for a number of years and have performed high-throughput screens to identify the first small molecule inhibitors of protein methyltransferases. These methyltransferases target multiple substrates, and thus regulate many arms of an epigenetic pathway. The methylation of different substrates often generates docking sites for effector proteins that harbor binding domains (chromo, tudor, PHD, MBT and ANK repeats). It has been proposed that the binding sites generated for different proteins by these post-translational modifcations mediate downstream effects on chromatin. Consistent with this theory, di- and tri-methylation of histone H3K9 facilitates the binding of heterochromatin protein HP1. The HP1 protein harbors a chromodomain that is responsible for the methyl-dependent interaction between HP1 and lysine 9 of histone H3. HP1 was first described in flies as a heterochromatin associated protein that can regulate gene silencing. It harbors a chromodomain that binds H3K9me3. In addition, it harbors a chromoshadow domain that interacts with a large number of proteins that are involved in heterochromatin formation and gene repression. There are three highly related HP1 isoforms. All three variants are associated with pericentric heterochromatin and it is not clear whether they have specific or redundant functions. MPP8 is also involved in the repression of gene in euchromatic regions (unpublished data) and like HP1 its chromodomain binds H3K9me3. MPP8 harbors an ankyrin repeat region that is likely involved in binding and recruiting interacting proteins with transcriptional repressive function, much like the chromoshadow domain of HP1 does. We hypothesize that by inhibiting specific protein-protein interactions we will be able to develop compounds that block a single arm of an epigenetic pathway. The specificity attained by blocking a single protein-protein interaction will be far greater than that attained by blocking the enzyme that regulates one of many interactions. Low-affinity protein-protein interactions (Kd in the single- to double-digit micromolar range) such as those discussed here have been very difficult to assay by traditional techniques such as fluorescence polarization or fluorescence resonance energy transfer. We have developed a sensitive chemiluminescence-based assay (Quinn, et al. 2009), which serves as the starting point for this project. The following is a validation assay to identify lead compounds that can block methyl-dependent protein-protein interactions (specifically HP1-beta), which can be used as probes to analyze these methyl-driven interactions and perhaps even developed into targeted epigenetic therapies. NIH Chemical Genomics Center [NCGC] NIH Molecular Libraries Probe Centers Network [MLPCN] MLPCN Grant: DA031087 Assay Submitter (PI): Mark Bedford, University of Texas, Medical Anderson Cancer Center, TX
To each well, 2 uL of HP1-beta protein (final 50 nM) and 1 uL biotinylated histone peptide trimethylated at Lys9 [b-H3(1-18)K9me3] (final 50 nM) was added in 1x PBS buffer, pH 7.4, containing 0.01% Tween-20 using a nanoliter dispenser. Formation of a protein-peptide complex proceeded at room temperature for 30 min. A Kalypsys pin-tool was employed to transfer 23 nL of library compound solution in DMSO to each well. Aurintricarboxylic acid (ATA) was used as an intraplate control with a 12-point titration in duplicate. Following a 30 min incubation of the protein-peptide complex with compounds at room temperature, a mixture of 40 ug/mL each streptavidin-coated donor and nickel chelate acceptor AlphaScreen beads (final 10 ug/mL) was added in a 1 uL dispense for a final volume of 4 uL. […]
O=C(O)C1CSC(c2cccnc2)N1 (stereo not given) was tested, and the Potency was 17.8 µM (active). O=C(Cc1ccccc1[N+](=O)[O-])N1CCN(Cc2ccc3c(c2)OCO3)CC1 was tested, and the Potency was “inactive”. For COc1ccc(CNC(=O)c2cc3c(-c4ccccc4F)nn(C)c3s2)c(OC)c1, the Potency was “inactive”. Brc1cc(Br)c(Oc2cc(Br)c(Br)cc2Br)cc1Br was tested, and the Potency was “inactive”. For CCOCCCNC(=O)c1c(NC(=O)c2nc(SC)ncc2Cl)sc2c1CCCC2, the Potency was “inactive”. In the case of c1ccc(CCNC2CCCCCC2)cc1, the Potency is reported as “inactive”. For O=C(Cc1ccccc1)N1CCN(C2CCCCCC2)CC1, the Potency was 79.4 µM (active). CN(C(=O)CSc1nc2ccc(NC(=O)COc3ccccc3)cc2s1)c1ccccc1 was tested, and the Potency was “inactive”. In the case of C[C@H]1CN([C@@H](C)CO)C(=O)Cc2cc(NC(=O)Cc3ccccc3)ccc2O[C@H]1CN(C)S(=O)(=O)c1cccs1, the Potency is reported as “inactive”. In the case of CCc1ccccc1NC(=O)c1sc2nc3c(cc2c1N)CN(Cc1ccccc1)CC3, the Potency is reported as “inactive”. In the case of O=c1c2ccccc2ccc2ccc(P(=O)(O)O)cc12, the Potency is reported as “inactive”. With Nc1nc(NC(=O)/C=C/c2ccc(F)cc2)nn1-c1ccccc1 the Potency was “inactive”. For Cc1cc2n(n1)C(c1cc(C(C)(C)C)c(O)cc1O)Nc1ccccc1-2 (stereo not given), the Potency was “inactive”. In the case of CCOc1ccc(S(=O)(=O)NCc2ccc3c(c2)OCO3)cc1C, the Potency is reported as “inactive”. In the case of COc1cc(Cl)ccc1Nc1ncc(C(=O)N2CCN(c3ccccc3OC)CC2)c2ccccc12, the Potency is reported as “inactive”. O=c1[nH]c(=S)[nH]c(O)c1/C=C1\C=Nc2ccccc21 was tested, and the Potency was “inactive”. In the case of CCc1ccc(C2C(C#N)=C(N)Oc3n[nH]c(CC(=O)OC)c32)cc1 (stereo not given), the Potency is reported as “inactive”. For CCn1cc2nc(SCc3ccccc3Cl)n(CCc3ccccc3)c(=O)c2n1, the Potency was “inactive”. For O=C(Cc1ccc(Cl)cc1)NCCN1CCN(C(=O)Cc2ccc(Cl)cc2)CC1, the Potency was “inactive”. For CCOC(=O)CNC(=O)N1c2ccccc2Sc2ccccc21, the Potency was “inactive”. O=C(c1ccccc1[N+](=O)[O-])N1CCC2(CC1)OCCO2 was tested, and the Potency was “inactive”. For Cc1cc(C)c2c(c1)NP(=S)(c1ccccc1)N2 (stereo not given), the Potency was 50.1 µM (active). With O=C(O)c1cc[c]([Sb](=[O])([OH])[OH])cc1[N+](=O)[O-] the Potency was 0.794 µM (active). In the case of CCN(CC)c1ccc(C2C(C(N)=O)=C(C)Nc3nc(SCc4ccccc4)nn32)cc1 (stereo not given), the Potency is reported as “inactive”. For Cc1ccc2c(c1)C1CN(C)CCC1N2C(=O)c1ccccc1NS(=O)(=O)c1ccc(F)cc1C (stereo not given), the Potency was “inactive”. Cc1ccsc1/C=N/NC(=O)Cc1cc(=O)[nH][nH]1 was tested, and the Potency was “inactive”. For COc1cccc(N2C(=O)NC(=O)/C(=C\c3ccc([N+](=O)[O-])s3)C2=O)c1, the Potency was 31.6 µM (active). With C=CCOC(=O)c1ccccc1C(=O)OCC=C the Potency was “inactive”. For O=C(OCC(=O)c1cccs1)C1=COCCO1, the Potency was “inactive”. With COc1ccc(N2C(=O)/C(=C/c3ccco3)C(=O)NC2=S)cc1 the Potency was 14.1 µM (active). With O=C(CSc1ccccc1)Nc1ccc(C(=O)Nc2cccc(O)c2)cc1 the Potency was “inactive”. COc1ccccc1CN1CCN(C(=O)Cc2ccccc2)CC1 was tested, and the Potency was 14.1 µM (active). For c1ccc(CC2CCCCN2)cc1 (stereo not given), the Potency was “inactive”. For O=C(COc1ccccc1Cl)Nc1ccc2nc(SCC(=O)N3CCCC3)sc2c1, the Potency was “inactive”. For CC(=O)c1ccc(OC(=O)N2CCOCC2)cc1, the Potency was “inactive”.
